Source: PubChem (Johns Hopkins Ion Channel Center)
KCNQ2 inh: rat KCNQ2 potassium channel inhibitors, primary screen, cell-based, CHO-K1, FluxOR thallium flux, B-score. 310,000 tested, 1.1% active. 20 min; stronger effect = lower value. B-score at 10 µM. AID 2156, 2009;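 active = fluorescence ratio B-score at most minus 3 library SDs, with starting brightness B-score within 2 library SDs, cut at about -5.5 in these data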
KCNQ2 enhance: potentiators of rat KCNQ2 potassium channel; B-score at 10 µM; CHO-K1 KCNQ2, FluxOR thallium flux fluorescence; stronger effect = higher value; Potassium voltage-gated channel subfamily KQT member 2 (Rattus norvegicus), O88943; 310,000 tested, 0.54% active; AID 2239, 2010;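 active = fluorescence ratio B-score at least 3 SD of library B-scores, with initial fluorescence B-score within 3 of them, cut at about 5.3 in these data; same plate scores as AID 2156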;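 note: B-score of peak minus minimum over baseline fluorescence ratio after K+ and Tl+ stimulus; positive B-score means potentiation of KCNQ2 with more thallium influx and brighter signal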
Numbers without * were called inactive; i = inactive; . = no result given. Sampled rows, rich in hits. Any-hit rate of the full collection: about 1.6%.

SMILES	KCNQ2 inh	KCNQ2 enhance
CCN1/C(=C/C=C/C=C/C=C/c2sc3ccccc3[n+]2CC)Sc2ccccc21	i	.
CC12CCC(C/C1=N\N=C1\NC(=O)/C(=C\c3ccc(Cl)cc3)S1)C2(C)C (stereo not drawn)	i	13*
CC(=O)N/N=c1\sc2ccccc2n1C	i	0.49
Cn1c(=NC(=O)CS(=O)(=O)c2ccccc2)sc2cc([N+](=O)[O-])ccc21	i	2.1
CCOc1ccc(N(CC(=O)NCc2ccco2)C(=O)CCC(=O)Nc2ccccn2)cc1	i	0.02
N/C(=N\OC(=O)c1cccc2ccccc12)c1cccc([N+](=O)[O-])c1	i	0.82
COc1ccc(C)cc1NCc1cccc(OC)c1OC	i	.
CCOC(=O)C(CCCCOc1cccc(CC)c1)C(=O)OCC	-5.6*	-5.6
CCOc1ccc(C(=O)NCC(c2ccco2)N2CCc3ccccc3C2)cc1 (stereo not drawn)	-6.4*	-6.4
Cc1cc(C)nc(SC2CCCCC2NS(=O)(=O)c2ccccc2)n1 (stereo not drawn)	i	0.33
COc1ccc2nc(N3C(=O)CNC3=S)sc2c1	i	0.42
COc1ccc(Cc2nnc(N/N=C/c3ccc(O)cc3O)[nH]c2=O)cc1OC	i	0.17
COC(=O)c1ccc(/C=N/NC(=O)CC(=O)NCc2cccnc2)cc1	i	1.3
O=C(c1ccccc1)n1ccc(-c2cccs2)n1	i	8.6*
CC(C)(C)C(=O)Nc1c2c(nn1-c1ccc(F)cc1)CSC2	i	0.03
O=Cc1coc2ccc3ccccc3c2c1=O	-8.1*	-8.1
COc1ccc(C(C)=O)cc1COc1ccc(-n2cnnn2)cc1	i	0.47
CC(=O)Nc1ccc(S(=O)(=O)NC2C3(C)CCC(C3)C2(C)C)cc1 (stereo not drawn)	i	.
CC(C)CCNCC(O)CON=C1c2ccccc2-c2ccccc21 (stereo not drawn)	i	.
Cc1ccccc1COn1nnc2ccc(S(=O)(=O)N3CCOCC3)cc21	-6.7*	-6.7
CCOc1ccccc1/C=N/NC(=O)CNC(=O)c1cccs1	i	1.1
CCN(CC)C(=O)C(Sc1nnnn1-c1ccc(O)cc1)c1ccccc1 (stereo not drawn)	-6.1*	-6.1
Cc1ccc[n+](CC(=O)Nc2nc3ccccc3s2)c1	i	.
O=S(=O)(c1cc(F)ccc1F)N1CCC2(CC1)OCCO2	i	.
COc1cc(OC)cc(C(=O)N[C@H](C(=O)OCc2cc(=O)oc3cc(C)ccc23)C(C)C)c1	-7.7*	-7.7
SMILES	KCNQ2 inh	KCNQ2 enhance
N=C1c2ccccc2CN1NC(=O)CC12CC3CC(CC(C3)C1)C2	i	18*
CNC(=O)c1c(NC(=O)CCS(=O)(=O)c2ccc(C)cc2)sc2c1CCN(C(=O)OC)C2	i	.
COc1ccc([N+](=O)[O-])cc1N(CC(=O)Nc1ccccc1C(=O)NC(C)C)S(C)(=O)=O	i	.
Nn1c(SCC(=O)Nc2ccccc2Br)nnc1-c1ccco1	i	1.1
CCC(C)(C)n1nnnc1C(c1cc2ccc(OC)cc2[nH]c1=O)N1CCc2ccccc21 (stereo not drawn)	-6.1*	-6.1
Cc1ccc(C)c(N(CC(=O)Nc2ccccc2C(=O)NCc2ccco2)S(=O)(=O)c2ccccc2)c1	i	.
Nc1nonc1C(=O)N/N=C/c1cc2c(cc1Br)OCO2	i	.
CCOc1cc(N2CCOCC2)c(OCC)cc1NC(=O)COC(=O)/C=C/c1ccc(OC(F)F)cc1	i	1.4
O=C(CSc1nnc(CNC(=O)c2cccs2)o1)Nc1cccc(Cl)c1	i	0.28
CCOc1ccc(-c2cccc(NC(=O)c3cccs3)c2)nn1	i	0.17
C/C(CCC(C)C)=N\Nc1cc(C)c2ccccc2n1	-8.3*	-8.3
CC(=O)c1cccc(NC(=O)C(C)OC(=O)c2cccc(-n3cnnn3)c2)c1 (stereo not drawn)	i	0.66
CCn1c(O)c(N=Nc2ccc(Cl)c(C(=O)O)c2)c2ccccc21	i	2.8
CN(CC(=O)Nc1ccccc1Sc1ccccc1)Cc1nc2ccccc2c(=O)[nH]1	i	.
CCn1cc(C(=O)N2CCCC(CO)(Cc3ccccc3C)C2)cn1 (stereo not drawn)	i	.
NC(=O)CC(NC(=O)c1cccc(Br)c1)c1ccc(NC2CCCCCCC2)c([N+](=O)[O-])c1 (stereo not drawn)	i	0.39
Cc1ccc(CSc2nnc(-c3ccc(NS(=O)(=O)c4ccccc4)cc3)o2)cc1	i	.
CCc1ccc(NC(=O)N2CCN(C(=O)C3CCCO3)CC2)cc1 (stereo not drawn)	i	.
CC12CCC(=O)N1C(C(=O)Nc1nc(-c3ccccc3Cl)cs1)CS2 (stereo not drawn)	i	.
C=CCSc1nc2ccccc2c(=O)n1Cc1ccccc1	-5.7*	-5.7
CC(C)CN(C(=O)COc1ccc(Br)cc1C=O)C1CCS(=O)(=O)C1 (stereo not drawn)	i	.
O=C1CC2(CCN(C(=O)c3cccc([N+](=O)[O-])c3)CC2)Oc2ccccc21	i	.
COC(=O)c1ccc(Cn2nc(-c3ccc(C)cc3)ccc2=O)cc1	i	0.01
CCc1cccc(NC(=O)NC(=O)Cn2nnc(C(=O)OC)c2C(=O)OC)c1	i	1.3
C[C@@H]1CC=C[C@H]2[C@H]1C(=O)N(Cc1ccccc1)[C@H]2c1ccc(-c2ccc(F)cc2)cc1F	i	.
SMILES	KCNQ2 inh	KCNQ2 enhance
COc1ccc(S(=O)(=O)N2CCC(Cc3ccccc3)CC2)cc1NC(C)=O	i	0.08
O=C(/C=C/c1cn(CC(O)CN2CCCCC2)c2ccccc12)c1ccccc1 (stereo not drawn)	-5.7*	-5.7
Cc1ccc(C)c(NC(=S)NNC(=O)c2sccc2C)c1	i	1.6
Cc1ccc(-n2nc3c(c2NC(=O)/C=C\c2ccc4c(c2)OCO4)CSC3)c(C)c1	i	.
CC(=O)C(c1ccccc1)C(c1ccccc1)C(C)[N+](=O)[O-] (stereo not drawn)	i	0.65
O=C(NCc1ccco1)c1cc2nc(-c3ccc4c(c3)OCO4)cc(C(F)(F)F)n2n1	-8.2*	-8.2
COCCn1c(C)c(C)c(S(=O)(=O)c2ccccc2)c1N	i	.
COC(=O)c1cn(NC(=O)Cc2cccc(OC)c2)c(=O)c2ccccc12	i	7.2*
CC(C)CN(CC(C)C)C1=N/C(=C\c2ccco2)C(=O)N1c1ccccc1	-7.4*	-7.4
CCn1c(CNc2ccc(C)cc2)nnc1SCC(=O)NCc1ccccc1	i	.
CCOCCCn1c(C)nc2c(c1=O)c1nc3ccccc3nc1n2CCC1=CCCCC1	-5.8*	-5.8
COC(=O)C(CC(=O)c1ccc(Cl)cc1)c1ccc(C)cc1 (stereo not drawn)	-6.5*	-6.5
Cc1ccc(C2C(C#N)=C(N)SC(N)=C2C#N)o1	i	0.54
CCc1cc2c(C)cc(=O)oc2cc1OC(=O)C1CCCN1C(=O)OC(C)(C)C (stereo not drawn)	-6*	-6
CC(=O)Nc1ccc(/C=N/NC(=O)CNC(=O)c2ccccc2)cc1	i	.
CC1CCCC(C)N1C(=O)CSCc1ccc(Cl)cc1 (stereo not drawn)	-6.3*	-6.3
CCNC(=O)CSc1nnc(-c2cccc(S(=O)(=O)N(CC)CC)c2)n1CCc1ccccc1	i	.
